Measurements from PubChem BioAssay AID1845227 (National Center for Advancing Translational Sciences (NCATS), 2023).
Records with an inconclusive call do not appear. Activity calls are given as the source filed them. Calls come from the whole dose curve; as a rule, active = well fitted inhibition curve with a large enough effect; inconclusive = small, poorly fitted or top-dose-only effect; inactive = no such curve, though single readings can be large or run the other way.

Each compound was assayed against Luciferin 4-monooxygenase (Photinus pyralis) (UniProt P08659) (assay: Confirmatory firefly luciferase (FLuc) qHTS assay for identification of artifact compounds). Details: purified FLuc enzyme, luminescence, 5 min; series mostly up to 38.9 µM; activity change, negative = inhibition: at the top concentration.
Method in brief: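 Compounds were preincubated 15 min at room temperature with 10 uM D-luciferin and 10 uM ATP in Tris acetate pH 7.6. 10 nM Photinus pyralis luciferase was then added, and luminescence was read after 5 min.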
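Note: 0% = DMSO and -100% = no enzyme control.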

Activity change, negative = inhibition, inactive:
O=C1c2ccccc2C(=O)N1c1cccc2cnccc12 1.35%
COc1ccc(NC(=O)C(C)n2nc(-c3cc(C)ccc3C)c3c(c2=O)CCCC3)cc1 (stereo not given) 10.7%
[O][C@H]1[C@@H](O)[C@@H](CO)O[C@@H](O[C@@H]2[C@@H]3OC[C@H]2O[C@H](O[C@@H]2[C@@H](O)[C@H](C[C@@H]4[C@@H]5OC[C@H]4O[CH][C@@H]5O)O[C@H](CO)[C@@H]2OS(=O)(=O)O)[C@@H]3OS(=O)(=O)O)[C@@H]1O -2.24%
O=C(Cc1ccccc1)Nc1ccc2oc(-c3cccnc3)nc2c1 -9.51% [at 78.4 µM]
Cc1cn(C)c(CC(=O)N2CCN(c3ccccc3F)CC2)c1C(=O)O 3.91%
COC(=O)c1scc(-c2ccc(C)cc2)c1S(=O)(=O)N1CCN(c2ccc(C(C)=O)cc2)CC1 14.9%
O=C(Nc1nnc(-c2ccncc2)s1)Nc1cccc2ccccc12 11.8%
CCCCN(C)CCCNC(=O)CN1C(=O)COc2ccc(S(=O)(=O)N3CCC(C)CC3)cc21 12.2%
COc1ccc(-c2c3c(=O)n(C)c(=O)n(C)c3c3n2-c2ccccc2NC3c2ccccc2OC)cc1 (stereo not given) -5.6%
CCOC(=O)c1c(C)[nH]c(C)c1S(=O)(=O)N1CCC(C(=O)N2CCN(c3ccccc3)CC2)CC1 1.27%
Cc1ccc(-c2nc3scc(CCNS(=O)(=O)c4ccc(F)c(C)c4)n3n2)cc1 -3.25%
O=C(O)Cc1cc(F)c(S(=O)(=O)N2CCN(S(=O)(=O)c3ccc4c(c3)OCCO4)CC2)cc1F -5.63%
Cc1ccc(CNS(=O)(=O)c2ccc(-c3cc(C(F)(F)F)on3)s2)cc1 0.85%
COc1ccc(C2Nc3ccccc3C(=O)N2Cc2ccccc2)cc1Oc1ccc(NC(C)=O)cc1 (stereo not given) 4.88%
CCCCN(CCCC)C(=O)c1cc2c(=O)n3ccccc3nc2s1 2.17%
CCC(CC)c1nn2c(=O)cc(COc3ccc(NC(=O)c4ccccc4C)cc3)nc2s1 -1.2%
O=C(NCCS(=O)(=O)N1CCN(c2ccc(F)cc2)CC1)C1CC(=O)N(c2ccc(F)cc2)C1 (stereo not given) 32.6%
COc1ccc(NC(=O)Cn2c(=O)n(CCc3ccccc3)c(=O)c3c4c(sc32)CCCC4)cc1 2.55%
CCCc1cc(=O)[nH]c(SCc2nc(-c3ccccc3F)no2)n1 12.3%
COc1ccc(C2N(Cc3ccccc3)C(=O)c3ccccc3N2C)cc1COc1ccc(NC(C)=O)cc1 (stereo not given) -3.87%
Cc1c(Cl)cccc1NC(=O)c1cccc(NC(=O)N2CCSc3ncccc32)c1 5.82%
CCc1ccc(NC(=O)CN2C(=O)C3(SCC(=O)N3c3ccc(F)c(F)c3)c3ccccc32)cc1 (stereo not given) 6.32%
Cc1cn2c(=O)cc(COC(=O)c3cccc(NC(=O)c4ccccc4C)c3)nc2s1 -5.59%
NC(=O)c1ccc(-c2noc(-c3cccc(Cl)c3)n2)cc1 -7.53%
O=c1cc(-c2ccc(O)cc2)oc2cc(O[C@@H]3O[C@H](CO)[C@H](O)[C@H](O)[C@H]3O)cc(O)c12 4.69%
Cc1cc(-c2ccccc2)n2nc(-c3ccc(Cl)cc3)cc2n1 -0.184%
COc1ccc(Cn2c(CNS(=O)(=O)c3ccc(Cl)s3)nc3cccnc32)cc1 3.97%
COc1cccc(NCc2ccc(O)c3ncccc23)n1 10.5%
Cc1ccccc1CNC(=O)C(C)N(c1ccccc1)S(C)(=O)=O (stereo not given) 4.48%
Cc1nnc(NC(=O)c2nc(S(=O)(=O)Cc3ccccc3)ncc2Cl)s1 2.84%
CCOc1ccccc1NC(=O)N(Cc1ccc(C)o1)C1CCN(C(C)=O)CC1 8.24%
Nc1nc2nc(-c3ccc(Cl)cc3)cc(C(F)(F)F)n2n1 3.35%
Cc1ccccc1NS(=O)(=O)c1ccc2[nH]c3c(c2c1)CCCCC3 2.48%
CN(C)[C@@H]1C(=O)C(C(=O)NCN2CCCC2)C(=O)[C@@]2(O)C(=O)C3C(=O)c4c(O)cccc4[C@@](C)(O)[C@H]3C[C@@H]12 (stereo not given in full) -3.07%
CC(NC(=O)CSc1nc(-c2ccccc2F)nc2cc(=O)[nH]n12)c1nc2ccccc2n1C (stereo not given) -1.81%
